Bioassay records: PubChem BioAssay, National Center for Advancing Translational Sciences (NCATS)
Shown are actives, neighbours in structure and some others; about 11% of the full set was active somewhere.
ALDH1A1 inh – blocks purified human ALDH1A1 activity; P00352; Purified ALDH1A1, NADH fluorescence, propionaldehyde substrate; Potency, µM (highest dose often 75.3 µM), usual class: inhibitors; 220,000 compounds, 7.3% hits; AID 1030
Target sequence (P00352 whole entry, looked up): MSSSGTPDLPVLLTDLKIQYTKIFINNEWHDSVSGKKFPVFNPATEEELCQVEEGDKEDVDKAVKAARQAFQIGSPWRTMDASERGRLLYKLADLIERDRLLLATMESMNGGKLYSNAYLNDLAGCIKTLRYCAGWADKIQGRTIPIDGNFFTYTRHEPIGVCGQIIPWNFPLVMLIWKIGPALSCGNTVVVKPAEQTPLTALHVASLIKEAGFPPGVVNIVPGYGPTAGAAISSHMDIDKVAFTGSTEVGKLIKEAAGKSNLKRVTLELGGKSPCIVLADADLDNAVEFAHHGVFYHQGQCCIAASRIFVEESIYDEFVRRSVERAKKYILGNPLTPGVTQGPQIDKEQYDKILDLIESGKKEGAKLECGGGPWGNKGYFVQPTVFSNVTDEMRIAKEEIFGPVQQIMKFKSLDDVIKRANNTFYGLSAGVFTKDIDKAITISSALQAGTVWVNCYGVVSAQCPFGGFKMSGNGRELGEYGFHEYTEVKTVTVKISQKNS
PNC assembly inh – inhibitors of perinucleolar compartment assembly | PC3M PTB-GFP, PNC prevalence imaging, 16 h; active compounds read low | 140,000 compounds, 3.1% hits | activity change (PNC), negative = inhibition, % at 10 µM | AID 2417;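 active means readout at or below -70, meaning at least 70% loss of cells showing the perinucleolar compartment, a nuclear body marking cancer cells; inconclusive means readout between -30 and a set limit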
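Compounds are pinned in duplicate onto adhered PC3M cells stably expressing GFP-tagged PTB and incubated 16 h at 37 C. Cells are then fixed, nuclei stained with Hoechst, and PNC-positive cells counted.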
IMPase Li inh – cell-permeable IMPase inhibitors with lithium potentiation. CHO-M1 cells, IP1 TR-FRET (IP-One), carbachol + lithium. Potency, µM (titrated, usually from 59.4 µM), most hits filed as inhibitors. 210,000 compounds, 0.35% hits. AID 1457; active means well fitted curve in the direction sought with a large enough effect; inconclusive means small, poorly fitted or top-dose-only effect, or another doubt; inactive means no such curve, though single readings can be large; an effect the other way counts as inactive or inconclusive;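 further: IP1 builds up when IMPase is blocked and the TR-FRET signal falls; nearly all actives have a fitted effect of over 50% in size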
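IP1 accumulation measured by competitive TR-FRET in lysed CHO-M1 cells after 30 min compound exposure at 37C, with a small lithium addition to potentiate weak responses. Hill-equation AC50 from ratio and donor-channel data.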
NPSR antagonist – antagonists of human neuropeptide S receptor cAMP signaling | Q6W5P4 | CHO-NPSR cells, cAMP TR-FRET, antagonist mode | Potency, µM (highest dose often 38.3 µM), actives largely listed as inhibitors | 220,000 compounds, 1% hits; active means well fitted curve in the direction sought with a large enough effect; inconclusive means small, poorly fitted or top-dose-only effect, or another doubt; inactive means no such curve, though single readings can be large; an effect the other way counts as inactive or inconclusive; further: nearly all actives have a fitted effect of over 50% in size
IMPase inh – cell-permeable inhibitors of inositol monophosphatase (IMPase) | P97697 | CHO-M1 cells, IP1 accumulation, HTRF TR-FRET ratio | inhibition (IP1 accumulation), % at 46.1 µM | 120,000 tested, under 10 active | AID 901; active means well fitted curve in the direction sought with a large enough effect in the signal ratio, not every such curve was filed as active; inconclusive means small, poorly fitted or top-dose-only effect, or a change in a side signal; inactive means no such curve, though single readings can be large or run the other way; the % refers to the signal ratio;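 further: cells stimulated with carbachol in lithium chloride buffer; higher means more IMPase inhibition seen as more IP1 and lower FRET ratio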
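Carbachol-driven Gq signalling in CHO-M1 cells (2000/well) generates IP1. Compounds that block IMPase raise IP1 and so reduce the FRET signal from Eu-anti-IP1 and d2-IP1 after a 10 min room-temperature lysis.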
HPGD block – HPGD (human) dehydrogenase inhibition. purified HPGD, NADH fluorescence kinetic, PGE2 substrate. Potency, µM, hits mostly inhibitors. 150,000 compounds, 4.3% hits
Target sequence (P15428 whole entry, looked up): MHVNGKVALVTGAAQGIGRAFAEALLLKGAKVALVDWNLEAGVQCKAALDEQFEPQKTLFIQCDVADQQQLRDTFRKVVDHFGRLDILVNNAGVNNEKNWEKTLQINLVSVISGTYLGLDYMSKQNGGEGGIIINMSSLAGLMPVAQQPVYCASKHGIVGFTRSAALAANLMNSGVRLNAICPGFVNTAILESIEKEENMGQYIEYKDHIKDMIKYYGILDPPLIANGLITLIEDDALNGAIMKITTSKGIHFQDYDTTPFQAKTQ
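20 nM HPGD preincubated 15 min at room temperature with compound in 50 mM Tris-HCl pH 8, 0.01% Tween 20. Started with 1 mM NAD+ and 30 uM prostaglandin E2; NADH fluorescence (360/450 nm) read 5 times over 30-s intervals, last minus first.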
Of the large screens only hits and unclear results are named; the others gave an inactive call. Unless noted, the call rests on the fitted dose curve; in most records, active means well fitted inhibition curve with a large enough effect (not every such curve was filed as active); inconclusive means small, poorly fitted or top-dose-only effect, or another doubt; inactive means no such curve, though single readings can be large or run the other way.

CC(=O)Nc1ccc(NS(=O)(=O)c2ccc3[nH]c(=O)[nH]c3c2)cc1	none (no result: PNC assembly inh, IMPase inh, HPGD block)
OCC1(CCc2ccccc2)CCN(Cc2cnc(N3CCCC3)s2)CC1	ALDH1A1 inh inconclusive (no result: PNC assembly inh, IMPase Li inh, IMPase inh, HPGD block)
C[C@H]1Cc2c(-c3ccccc3)nc3c(c2CO1)CN(C(=O)Cc1cccs1)CC3	none (no result: PNC assembly inh, NPSR antagonist, IMPase inh)
COc1cc(OC)cc(C(=O)NCc2cc(C)nc3ccccc23)c1	ALDH1A1 inh inconclusive (no result: PNC assembly inh, IMPase inh, HPGD block)
O=C(NC1CCCCC1)C1CCC(CNS(=O)(=O)c2cccc3nsnc23)CC1 (centres undefined)	ALDH1A1 inh inconclusive
Cc1cc(=O)oc2cc(OCC(=O)N3CCCc4ccccc43)ccc12	ALDH1A1 inh 22µM, HPGD block inconclusive
CCOC(=O)N1CCN(C(=O)CN(c2ccccc2OC)S(=O)(=O)c2ccc(C)cc2)CC1	none (no result: IMPase Li inh)
O=C(NCCC1=CCCCC1)c1ccc(=O)oc1	none
Cc1ccc(NC(=S)NNc2ncc(C(F)(F)F)cc2Cl)c(C)c1	ALDH1A1 inh inconclusive
COc1ccc(C(=O)C2CCN(C(=O)c3ccc(C)cc3)CC2)cc1	ALDH1A1 inh 5µM
CC(=O)Nc1ccc(NC2=C/C(=N/S(=O)(=O)c3cccs3)c3ccccc3C2=O)cc1	NPSR antagonist 7.94µM (no result: PNC assembly inh, IMPase inh, HPGD block)
O=C(NCCC1=CCCCC1)C1CCN(S(=O)(=O)c2ccc(Br)s2)CC1	ALDH1A1 inh 19µM, PNC assembly inh inconclusive (no result: IMPase inh)
COc1ccc(-c2[nH]ncc2CN2CCN(C(=O)c3ccco3)CC2)cc1F	none (no result: PNC assembly inh, IMPase Li inh, IMPase inh, HPGD block)
Cc1ccc(NC(=O)COC(=O)C2CC2(Cl)Cl)cc1C (centres undefined)	ALDH1A1 inh 20µM (no result: PNC assembly inh, IMPase inh, HPGD block)
CCCc1cc(=O)n2[nH]c(-c3ccccc3)cc2n1	ALDH1A1 inh inconclusive, PNC assembly inh -100, HPGD block inconclusive
COc1cccc2cc(C(=O)NCCC3=CCCCC3)c(=O)oc12	ALDH1A1 inh 10µM (no result: PNC assembly inh, IMPase inh, HPGD block)
Cc1ccc(NC(=O)C(C)c2cccc(C(=O)c3ccccc3)c2)cc1O (centres undefined)	none (no result: IMPase inh)
Cc1ccc(C2c3c(oc4cc(C)c(C)cc4c3=O)C(=O)N2CCCN2CCOCC2)cc1 (centres undefined)	ALDH1A1 inh 11µM
O=C1C=C(NC2=CC3OC(c4ccccc4)OCC3OC2=O)CCC1 (centres undefined)	PNC assembly inh inconclusive (no result: IMPase inh)
CC(=O)Nc1ccc(S(=O)(=O)Nc2nc3ccccc3nc2N2CCCC2)cc1	ALDH1A1 inh 11.2µM
COc1ccccc1CN1C(=O)[C@@H]2C(CCC(N)=O)NC3(C(=O)Nc4c3ccc(Cl)c4C)[C@@H]2C1=O (some centres undefined)	ALDH1A1 inh 0.22µM
CCOC(=O)c1cc(C)sc1NC(=O)C(c1ccccc1)c1ccccc1	none (no result: IMPase inh)
Cc1ccc(-n2nc(C)c3c2OC(N)=C(C#N)C3c2ccco2)cc1 (centres undefined)	ALDH1A1 inh 1.58µM, IMPase inh inconclusive, HPGD block inconclusive
NS(=O)(=O)c1ccc(CNC(=O)/C=C/c2ccco2)cc1	none (no result: ALDH1A1 inh, PNC assembly inh, IMPase Li inh, IMPase inh, HPGD block)
Cc1cc(-c2ccccc2)nc2cc(C(=O)NCc3ccco3)nn12	ALDH1A1 inh inconclusive (no result: PNC assembly inh, IMPase inh, HPGD block)
CC(C)CN(C(=O)CN1CCC(C)CC1)c1c(N)n(CC(C)C)c(=O)[nH]c1=O	none (no result: PNC assembly inh, IMPase inh, HPGD block)
COC(=O)C1=C(C)N(CCc2ccc(OC)c(OC)c2)C(=O)/C1=C\c1ccc(O)cc1	ALDH1A1 inh 25µM, PNC assembly inh -116 (no result: IMPase inh)
CSCCC(C(=O)OCC(=O)c1ccc(C)c(C)c1)N1C(=O)c2cc(Cl)c(Cl)cc2C1=O (centres undefined)	none
COC(=O)c1ccc(CCc2cc(O)ccc2O)cc1	ALDH1A1 inh 0.631µM, HPGD block 0.398µM (no result: PNC assembly inh, NPSR antagonist, IMPase inh)
CCCCNC(=O)CSc1nc2cc3c(cc2c(=O)n1CCCN(CC)CC)OCO3	none
Cn1c(=O)c2c(nc(C(=N)SCC(=O)O)n2C)n(C)c1=O	none (no result: PNC assembly inh, NPSR antagonist, IMPase inh)
COc1ccccc1C1CC(=O)NC(SCC(=O)Nc2ccccc2)=C1C#N (centres undefined)	ALDH1A1 inh inconclusive
O=C(O)CCCN1C(=O)/C(=C/c2cn(-c3ccccc3)nc2-c2cccs2)SC1=S	NPSR antagonist 3.2µM (no result: PNC assembly inh, IMPase inh, HPGD block)
OCC#CCSc1nnc(-c2ccc(Br)cc2)o1	none
O=C(Oc1c(CN2CCOCC2)cc(Cl)c2cccnc12)c1ccc(F)cc1	ALDH1A1 inh inconclusive, PNC assembly inh inconclusive, NPSR antagonist 5µM
CCN(Cc1ccncc1)Cc1cn[nH]c1-c1ccc(OC)cc1F	ALDH1A1 inh 14µM (no result: PNC assembly inh, IMPase inh, HPGD block)
Cc1[nH]c(=S)c(C#N)c(-c2ccco2)c1C(=O)N(C)C	ALDH1A1 inh 28µM (no result: PNC assembly inh, IMPase inh, HPGD block)
O=c1c2ccccc2cnn1-c1ccc2ccccc2c1	ALDH1A1 inh inconclusive
O=C(Cc1ccccc1)NCC1CCCO1 (centres undefined)	none
CC(C)CCn1cnc2c(cnn2-c2ccc(F)cc2)c1=O	ALDH1A1 inh inconclusive, HPGD block 11µM
CCc1ccc(NC(=O)C(=O)NCCN2CCN(C(=O)c3ccco3)CC2)cc1	ALDH1A1 inh 22µM
O=C1N/C(=C/c2ccc(N3CCCC3)cc2)C(=O)N1c1ccccc1	none (no result: IMPase inh)
CN1Cc2cc(C(=O)c3ccccc3O)cnc2NC1=O	PNC assembly inh inconclusive, IMPase inh inconclusive, HPGD block 25.1µM
CC(NC(=O)C1CCCO1)c1ccccc1 (centres undefined)	HPGD block 18µM
COc1ccccc1CC(NC(C)=O)C(=O)N1CCN(C(=O)c2cccs2)CC1 (centres undefined)	none
Cc1ccc(S(=O)(=O)/N=C/N(C)C)cc1	none (no result: IMPase inh)
S=C(NCc1ccccc1)Nc1cccc(Cl)c1	HPGD block 14.1µM (no result: IMPase inh)
CCCN1C(=O)/C(=C2\SC(=S)N(c3c(C)n(C)n(-c4ccccc4)c3=O)C2=O)c2ccccc21	none (no result: ALDH1A1 inh, PNC assembly inh, IMPase Li inh, IMPase inh, HPGD block)
CCOC(=O)Cc1ccc(NC(=O)c2ccccc2Br)cc1	none (no result: PNC assembly inh, IMPase inh, HPGD block)
COc1cccc(Cn2nnc(C(=O)NCc3ccccc3Cl)c2N)c1	none
O=[N+]([O-])c1ccc(N2CCN(C(=S)NC3CCCCC3)CC2)cc1	ALDH1A1 inh 5.01µM
CCc1ncc(C(=O)c2ccc(OC)cc2)n1C	ALDH1A1 inh inconclusive, NPSR antagonist inconclusive
O=C(NCCOc1nc(N2CCOCC2)nc(N2CCOCC2)n1)Nc1ccccc1	none
Cc1cccc(NC(=O)CCCCCN2C(=O)c3ccccc3C2=O)n1	ALDH1A1 inh inconclusive, HPGD block 25µM
CCCCCOc1ccccc1C(=O)NCC(=O)O	none
O=c1cc(N2CCCCC2)c(-c2ccccc2)nn1Cc1c(Cl)cccc1Cl	ALDH1A1 inh inconclusive, NPSR antagonist 10µM
